Hit rate of the full screen: of about 13,000 compounds, about 3,200 (25%) showed an effect of 50% or more. The list shows a part of the results.
tested on: P. falciparum stage V gametocytes; parameters: BacTiter-Glo ATP luminescence viability of purified stage V gametocytes in 384-well plates, per cent inhibition versus DMSO; settings: 48 h, 5 µM; inhibitor

Row | SMILES | % Inhibition
1 | CN(CCN(C)CC(O)c1ccc(Cl)c(Cl)c1)CC(O)c1ccc(Cl)c(Cl)c1 (stereo not drawn) [TCMDC-141988] | -33.12%
2 | O=C(NCc1ccc(Cl)c(Cl)c1)c1ccc(-c2nc3ccc(F)cc3[nH]2)cc1 [TCMDC-140448] | -30.61%
3 | Cc1csc(-c2nc(NCc3cccnc3)ncc2-c2ccsc2)n1 [TCMDC-124841] | 9.704%
4 | COc1cc(N(Cc2ccccc2C)S(=O)(=O)Cc2ccccc2[N+](=O)[O-])c(OC)cc1Cl [TCMDC-141749] | 44.47%
5 | N#Cc1ccc(N2CCN(Cc3ccc(-c4cccc(-c5nc6ccccc6[nH]5)c4)cc3)CC2)nc1.O=C(O)C(F)(F)F [TCMDC-133918] | 6.117%
6 | Cc1ccc(C2(C)CN(CCCOc3cccc(-c4ccc(C(=O)NC(C)C)cc4)c3)CCO2)cc1 (stereo not drawn) [TCMDC-134386] | 27.16%
7 | O=C(/C=C/c1ccc(C(F)(F)F)cc1)NCCCCCN1CCCN(C(=O)Nc2ccc(Cl)c(Cl)c2)CC1 [TCMDC-136104] | -57.55%
8 | CN1CCCc2ccc(NC(=O)Nc3ccc(Cl)c(Cl)c3)cc2C1 [TCMDC-133732] | -5.496%
9 | Cc1cc(NCCc2cccc(F)c2)nc(/N=C(\N)Nc2cccc(C(F)(F)F)c2)n1 [TCMDC-138508] | 57.1%
10 | Cc1cc(NCCC(=O)NCCOc2ccccc2)nc(NCCc2ccc(F)cc2)n1 [TCMDC-134865] | 48.39%
11 | COc1ccc(NC(=O)Nc2ccc(-c3ccncc3)c(Cl)c2)cc1N1CCN(C)CC1 [TCMDC-139134] | -28.75%
12 | CNCCNCc1cccc(-c2ccc(-c3nc4ccccc4[nH]3)cc2)c1 [TCMDC-132839] | 24.41%
13 | CC(Cc1ccc(-c2nc3ccccc3[nH]2)cc1)NCC(O)c1cccc(C(F)(F)F)c1 (stereo not drawn) [TCMDC-131524] | -16.53%
14 | COc1ccc2cc(C(=O)NC3CCC(CCN4CCc5cc(C#N)ccc5C4)CC3)[nH]c2c1 (stereo not drawn) [TCMDC-139193] | -26.16%
15 | CC(=O)c1cccc(Nc2nc3c(C#N)c(OCc4cc(Cl)cc(Cl)c4)ccc3[nH]2)c1 [TCMDC-133766] | -0.7844%
16 | CCCCCCN1CCN(Cc2cccc(NC(=O)c3cccc(OCC)c3)c2)CC1 [TCMDC-134614] | -30.42%
17 | O=C(NCCc1ccccc1)N(Cc1ccccc1-c1cccc(CNCc2ccc3c(c2)OCO3)c1)C1CCN(Cc2ccccc2)CC1 [TCMDC-140614] | 15.63%
18 | CC(C)(CNC(=O)[C@@H]1CCCN(Cc2ccc(Cl)cc2)C1)c1nc(-c2ccc(Cl)c(O)c2)c(-c2ccncc2)[nH]1 [TCMDC-141139] | 5.708%
19 | O=C(c1ccc(O)c(-c2cc(Cl)cc(Cl)c2)c1)N(CCO)CCO [TCMDC-140160] | -5.034%
20 | CC1(C)Cc2c([nH]c3ccccc23)C(CCCCCCCCC2=NC(C)(C)Cc3c2[nH]c2ccccc32)=N1 [TCMDC-137565] | 110.1%
21 | OC(CNC1CCCCCC1)c1ccc(Cl)c(Cl)c1 (stereo not drawn) [TCMDC-141990] | -11.57%

Row | SMILES | % Inhibition
22 | Cc1ccc2sc(N3CCN(C(=O)c4ccc([N+](=O)[O-])o4)CC3)nc2c1C [TCMDC-124314] | 93.58%
23 | O=S(=O)(c1ccccc1OC(F)(F)F)C1CC2CCC(C1)N2S(=O)(=O)c1cccc(C(F)(F)F)c1 (stereo not drawn) [TCMDC-134266] | 7.024%
24 | CC[C@H](C)CNC(=O)c1cncc(-c2ccc(CNC3Cc4ccccc4C3)cc2)c1 [TCMDC-134240] | -0.9583%
25 | O=C(NCc1ccc(F)cc1)c1cc(Br)cc(N2CCN(c3ccncc3)CC2)c1 [TCMDC-135150] | 12%
26 | CCOC(=O)N(C)/N=C/[C@H](CCc1ccccc1)NC(=O)[C@H](CC(C)C)NC(=O)c1cc2cccc(OC)c2o1 [TCMDC-136018] | 75%
27 | CCCCCCCCn1ccc(=N)cc1 [TCMDC-125630] | 13.04%
28 | O=C(NC(Cc1ccccc1)C(=O)O)c1cc(=O)c2ccccc2o1 (stereo not drawn) [TCMDC-131318] | 3.006%
29 | CN1CC=C(c2c[nH]c3ccc(OC(=O)c4ccccc4)cc23)C1 [TCMDC-139100] | -51.1%
30 | CN(C)c1ccc(CN2CCCCC(NC(=O)c3cc(-c4ccccc4F)cs3)C2)cc1 (stereo not drawn) [TCMDC-134471] | -62.25%
31 | CCN(CC)c1nc(N)c2c(N)nc3c(c2c1C#N)C(=O)CN3Cc1ccccc1 [TCMDC-125024] | 94.19%
32 | COc1cc(C=CC(=O)N2CCC3(CC2)CC(=O)c2ccccc2O3)cc(OC)c1OC [TCMDC-123541] | 7.005%
33 | CCCc1ccc2c(c1O)CCC(N(CCC)CCC)C2 (stereo not drawn) [TCMDC-138031] | -27.54%
34 | COc1ccc(Nc2nccc(-c3cccc(NC(=O)c4cc5cc(F)ccc5[nH]4)c3)n2)cc1 [TCMDC-133307] | 7.51%
35 | CS(=O)(=O)Nc1ccc2[nH]cc(C3CCN(CC4CCC(NC(=O)/C=C/c5ccccc5Cl)CC4)CC3)c2c1 (stereo not drawn) [TCMDC-139887] | 39.39%
36 | COc1ccc(C#Cc2ccc(-c3c(C)[nH]c(C)c(Cl)c3=O)cc2)cc1 [TCMDC-135655] | 67.24%
37 | CCCCCC(C)C(C)c1cc(O)c2c(c1)OC(C)(C)CC2=Cc1ccncc1 (stereo not drawn) [TCMDC-131746] | -25.77%
38 | Cc1[nH]c2ccccc2c(=O)c1-c1ccc(Cl)cc1 [TCMDC-137172] | 25.44%
39 | CC(C)CNCc1cccc(-c2ccc(CNc3ccc4ncccc4c3)cc2)c1 [TCMDC-140722] | 48.08%
40 | CCCCn1c(-c2ccco2)nc2c(c(=O)c3ccccc3n2C)c1=O [TCMDC-124920] | 70.03%
41 | O=C(/C=C/c1cc(F)c(F)cc1F)N1CCC(CN2CCC(c3c[nH]c4ccccc34)CC2)CC1 [TCMDC-140383] | -20.73%
42 | Cc1[nH]c(C)c(-c2ccc(-c3ccc(Cl)cc3)nc2)c(=O)c1Cl [TCMDC-136301] | 72.82%
